Compounds with a hit are over-represented: about 1.1% of the library has one in this group of screens.
VLA-4 inh = inhibition in a human VLA-4 binding assay | VLA-4 expressing cells, ligand binding flow cytometry | inhibition, % (about 7 µM as worked out from the volumes in the protocol) | hit rate 0.2% among 330,000 | AID 2557; in the data active = inhibition above about 50%
Target sequence (P13612 whole entry, looked up): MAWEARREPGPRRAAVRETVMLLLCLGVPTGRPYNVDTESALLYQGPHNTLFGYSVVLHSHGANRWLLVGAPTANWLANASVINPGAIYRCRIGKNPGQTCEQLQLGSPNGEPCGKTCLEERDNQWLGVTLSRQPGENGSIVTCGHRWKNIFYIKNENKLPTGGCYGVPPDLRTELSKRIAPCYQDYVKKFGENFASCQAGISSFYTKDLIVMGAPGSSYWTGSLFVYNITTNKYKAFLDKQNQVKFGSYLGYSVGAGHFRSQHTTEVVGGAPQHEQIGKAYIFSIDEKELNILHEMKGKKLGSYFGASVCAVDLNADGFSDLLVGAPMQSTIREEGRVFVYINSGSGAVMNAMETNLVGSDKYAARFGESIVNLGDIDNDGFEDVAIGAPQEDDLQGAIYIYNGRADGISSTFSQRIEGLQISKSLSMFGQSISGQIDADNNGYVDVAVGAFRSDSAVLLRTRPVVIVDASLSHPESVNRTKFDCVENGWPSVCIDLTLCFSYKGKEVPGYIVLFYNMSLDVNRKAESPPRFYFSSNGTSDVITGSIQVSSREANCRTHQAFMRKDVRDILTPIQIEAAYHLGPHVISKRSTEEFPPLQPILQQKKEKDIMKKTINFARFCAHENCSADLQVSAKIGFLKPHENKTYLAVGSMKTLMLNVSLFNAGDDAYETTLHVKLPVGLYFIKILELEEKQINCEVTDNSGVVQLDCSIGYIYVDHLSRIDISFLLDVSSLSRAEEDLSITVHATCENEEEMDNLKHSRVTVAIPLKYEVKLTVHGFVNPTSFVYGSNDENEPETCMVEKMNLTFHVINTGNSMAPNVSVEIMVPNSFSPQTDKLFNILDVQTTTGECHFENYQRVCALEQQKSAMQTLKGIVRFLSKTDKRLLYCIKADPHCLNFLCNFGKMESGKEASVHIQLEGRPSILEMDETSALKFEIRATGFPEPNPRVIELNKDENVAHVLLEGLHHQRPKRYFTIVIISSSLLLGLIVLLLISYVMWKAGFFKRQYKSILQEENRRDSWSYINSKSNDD
Granule exo inh = blocks lytic granule exocytosis. hit rate 0.66% among 360,000. AID 651702. TALL-104 LAMP-1 surface exposure, flow cytometry; cells stimulated with thapsigargin and PMA. inhibition, % at 10 µM;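 active = inhibition above about 55%, limit read from the data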
ABCB6 inh MLPCN = inhibitors of human ABC transporter ABCB6. Q9NP58. K562-ABCB6 porphyrin accumulation, flow cytometry, 1 h; hits give low values. fluorescence ratio to DMSO, % at 10 µM. hit rate 0.19% among 360,000. AID 602162;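 active = fluorescence ratio to DMSO below 75%, the collection mean minus 3 SD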;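 note: signal is porphyrin accumulated inside mitochondria; 100% equals median channel fluorescence of DMSO control wells; lower ratio means ABCB6 inhibition with less porphyrin fluorescence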
CaV13 ICDI inh = Primary screen for inhibitors of IQ motif and Ca2+-dependent inactivation inhibitor domain binding in CACNA1D, Förster resonance energy transfer in living cells, … | hit rate 0.098% among 340,000 | HEK cells, CFP/YFP FRET ICDI-IQ, plate reader, 10 min; percent FRET-ratio fall versus neutral wells | inhibition, % at 12.3 µM;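 active = mean replicate inhibition of at least 30% and at least 1% of replicates passing that level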;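 note: 0% = median of the neutral control wells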
VLA-4 allo CP = human VLA-4 allosteric modulation in cherry picked compounds; U937 cells, HUTS-21 LIBS mAb binding, flow cytometry; LDV ligand present at threefold Kd; shares compounds with VLA-4 inh; AID 2813; inhibition, % at 6.7 µM; hit rate 2% among 1,300; in the data active = inhibition above about 40%;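 note: 0% = ligand without compound and 100% = no ligand background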
Active calls of the source: *; nt = no result given.

SMILES	VLA-4 inh	Granule exo inh	ABCB6 inh MLPCN	CaV13 ICDI inh	VLA-4 allo CP
CCN(CC)S(=O)(=O)c1ccc(N2CCOCC2)c(NC(=O)c2cc(=O)[nH]c3ccccc23)c1	51*	-5	95	4	-7
O=C(O)Cc1sc(-c2ccccc2)nc1-c1ccccc1	-13	1	110	-5	nt
COc1ccc2c(c1)[C@@H](NC(=O)c1ccncc1)[C@@H]1Cc3ccccc3[C@H]21	nt	nt	nt	-6	nt
OCCOc1ccc(CN2CCCC(N3CCN(c4ccc(F)cc4)CC3)C2)cc1 (stereo not given)	2	2	102	-3	nt
C=CCNC(=O)c1ccccc1NC(=O)COc1ccc(OC)cc1	7	2	98	-3	2
CCOC(=O)c1c(N2C(=O)C=CC2=O)sc(C)c1C	50*	18	101	nt	32
O=C(NCc1ccccc1Cl)c1cccc2c1C(=O)c1ccc(-c3ccc(OC(F)(F)F)cc3)cc1S2(=O)=O	6	0	98	nt	nt
CCN1CCN(c2nc(Nc3ccc(C)c(C)c3)nc(N)c2[N+](=O)[O-])CC1	0	3	87	-4	nt
CCOC(=O)c1ccc(NC(=O)c2sc3nc4n(c(=O)c3c2C)CCC4)cc1	4	-1	97	-7	nt
COc1ccc(CC(=O)NCC2CCCN(Cc3ccc(SC)cc3)C2)cc1 (stereo not given)	-7	47	99	2	nt
C=CCNC(=O)c1ccccc1NC(=O)COc1ccccc1	54*	-1	105	-15	12
OC(c1cccc(Cl)c1)c1nc(-c2ccc(Cl)cc2)cs1 (stereo not given)	nt	0	101	-6	nt
COc1cc(C(=S)N2CCOCC2)cc(OC)c1OC(=O)c1ccccc1Cl	nt	-11	81	-4	nt
COC(=O)[C@]1(Cc2ccccc2)N[C@H](CN(C)C(C)=O)[C@@H]2C(=O)N(Cc3ccccc3)C(=O)[C@@H]21	39	0	94	-5	3
CC1(C(=O)NS(=O)(=O)c2ccc(Cl)s2)CCN1C(=O)Cc1ccc(-c2ccccc2)cc1 (stereo not given)	nt	5	116	-4	nt
COC(=O)/C=C1\SC(=NC(=O)c2ccc(C)cc2)NC1=O	51*	-1	103	-7	2
O=C(O)c1ccccc1SC1CC(=O)N(c2ccccc2)C1=O (stereo not given)	15	-1	97	-5	nt
CCOc1cc(C(=O)N/N=C/C(Br)=C/c2ccccc2)cc(OCC)c1OCC	51*	1	106	-8	18
O=C(Nc1ccc(Cl)cc1)ON=C1CCCC1	-3	4	98	-3	nt
Cc1cc(C(=O)COC(=O)C23CC4CC(CC(O)(C4)C2)C3)c(C)n1-c1c(C)n(C)n(-c2ccccc2)c1=O	-6	1	95	-3	nt
O=C(C1CCC(CNS(=O)(=O)c2cccc3cccnc23)CC1)N1CCc2ccccc21 (stereo not given)	53*	-11	100	-11	11
CCC(=O)c1cn(CC(=O)Nc2c(C)cccc2C)c2ccccc12	14	-8	89	-2	7
COc1cccc(-c2sc3ccccc3c2-c2ccc(OCCN3CCCCC3)cc2)c1	45	-2	93	nt	20
COc1ccc(C[C@H]2CN3C(=NC[C@@H]3Cc3ccccc3)N2CCNC(=O)CCC2CCCCC2)cc1	31	15	95	65*	nt
O=C(OCC(=O)N1CCCc2ccccc21)c1ccc(F)c(S(=O)(=O)N2CCOCC2)c1	-7	-2	102	-4	nt
SMILES	VLA-4 inh	Granule exo inh	ABCB6 inh MLPCN	CaV13 ICDI inh	VLA-4 allo CP
Nc1[nH]c(C(=O)c2ccccc2)c(-c2cc(F)ccc2Br)c1C(=O)NCCc1c[nH]c2ccccc12	nt	nt	nt	-16	nt
Cc1ccc(-n2c(C)cc(C(=O)CN3CCOCC3)c2C)cc1	14	3	94	-19	nt
COc1ccc(C2CC(=O)C(c3ccc(C(F)(F)F)cc3)=CN2Cc2ccccc2)cc1 (stereo not given)	nt	nt	nt	-4	nt
CCCCC[C@@H]1C=C(C(=O)O)[C@H](c2ccc(Cl)cc2)N1S(=O)(=O)c1ccc(C)cc1	16	1	99	-5	1
CCOC(=O)c1sc2nc(C)cc(C)c2c1N	21	-3	94	-6	nt
O=C(c1cccs1)N1CCCC(c2nc3c(nnn3Cc3ccccc3Cl)c(=O)[nH]2)C1 (stereo not given)	-3	39	96	-3	nt
OC(c1ccccc1)(c1ccccc1)C1CCN(CCCOc2cc(F)cc(F)c2)CC1	nt	nt	nt	-8	nt
O=C(N[C@H](C(=O)N1CCC[C@H]1C(=O)NC1CCCC1)c1ccccc1)C1CC1	nt	nt	nt	-2	nt
COC(=O)CSc1nn(-c2ccc(F)cc2)c(=S)s1	9	0	96	-6	nt
CCc1ccc([C@H]2C(C(=O)O)=C[C@@H](CC3CCCC3)N2S(=O)(=O)c2ccc(C)cc2)cc1	27	2	101	-5	8
O=C(/C(=C\c1ccccc1)c1nc2ccccc2[nH]1)c1ccc(Cl)cc1	4	46	100	-6	nt
C/C(=N\NC(=O)Cc1c(C)[nH][nH]c1=O)c1ccc2ccccc2c1	61*	nt	nt	-1	-16
CCO[C@@H]1OC(C(=O)Nc2ccccc2)=C[C@H](C)[C@H]1CCCO	-6	-7	103	-5	5
Cc1cc(-c2ccccc2)nc2cc(C(=O)NCCCn3ccnc3)nn12	-1	-2	95	nt	nt
COc1cccc(-c2sc3ccc(OC)cc3c2-c2ccc(OCCN3CCCC3)cc2)c1	nt	27	96	nt	12
COc1ccc(S(=O)(=O)N2CCCc3nc(-c4ccc(F)cc4)ccc32)cc1	nt	nt	nt	-12	nt
CCOc1ccc(NC(=O)C2CC(=O)N(CCc3ccc(OC)c(OC)c3)C2)cc1OCC (stereo not given)	-15	0	101	-3	nt
FC(F)(F)c1nnc(-c2ccccc2)nc1Sc1ccc(Cl)cc1	72*	52	101	-8	50*
CCCCCCc1nc2ccccc2c(=O)n1N	-11	3	97	nt	nt
COc1ccc(OCC(=O)Nc2ccccc2OC)cc1	0	4	97	-10	nt
CN(C)Cc1nc2ccccc2c(=O)n1Cc1nc(-c2cccc([N+](=O)[O-])c2)cs1	-2	1	96	-1	nt
CC1(C(=O)NS(=O)(=O)c2ccc(Cl)cc2)CCN1C(=O)Cc1ccc(-c2ccccc2)cc1 (stereo not given)	nt	0	93	-5	nt
COc1ccccc1NOC(=O)CCOc1ccccc1	nt	3	97	-5	nt
CNc1nc(C)nc(-n2nc(C)cc2C)n1	-7	2	88	-5	-1
C[C@H](CO)N1C[C@H](C)[C@@H](CN(C)C(=O)c2ccccc2)OCc2cnnn2CCCC1=O	nt	16	105	-5	nt
CCCCCN1C(=O)Cn2c(nc3ccccc3c2=O)C1C (stereo not given)	43	-3	95	-4	0
c1ccc(-c2nc3ccccc3nc2-c2ccc(CN3CCC(c4nc5ccccc5[nH]4)CC3)cc2)cc1	nt	nt	nt	-8	nt
